Data on 25 compounds can be found in the supplement of paper PMC10037445.

Molecules are shown by their SMILES. Whole data set: some 2,900 compounds, median “NF-kB SEAP reporter activity, fold change vs agonist alone” near 0.99, cut for the highest 2% near 2.6. What follows is part of a selection rich in the highest values, with near analogues and random picks from the rest.

For test [1], the system named is RAW-Dual. Put plainly: NF-kB SEAP reporter activity, fold change vs agonist alone; cytotoxicity flag (confluency mask): not cytotoxic; higher = enhanced NF-kB activity. Summed up:
(§1)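 After 50 nL of library stock was delivered by pin tool to RAW-Dual macrophages (50,000 cells/well, DMEM, 384-well plates), a PRR agonist was added 1 h later and the plates were kept at 37 °C, 5% CO2. Twenty hours later, IRF was read from supernatant by QuantiLuc luminescence and NF-κB by QuantiBlue absorbance at 620 nm. Reporter activity is stated as fold change over agonist-alone wells. Wells with IncuCyte confluency under 70% of agonist controls in both mask sets were counted as cytotoxic.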

The subject of test [2] is RAW-Dual. Put plainly: NF-kB SEAP reporter activity, fold change vs agonist alone; higher = enhanced NF-kB activity. The essentials: as §1
The test system of test [3] is RAW-Dual. Put plainly: NF-kB SEAP reporter activity, fold change vs agonist alone; cytotoxicity flag (confluency mask): cytotoxic (confluency <70% of control); higher = enhanced NF-kB activity. The essentials: as §1
[4] abbreviates: agonist: ODN 1826 (TLR9) 0.5 ug/mL.
[5] abbreviates: agonist: Pam2CSK4 (TLR2/6) 0.1 ug/mL.
Where [6] appears, read: agonist: Pam3CSK4 (TLR2/1) 0.1 ug/mL.
The mark [7] stands for this setting: library stock concentration (final ~1000-fold dilution): 10 mM, cytotoxicity flag (confluency mask): not cytotoxic, agonist: MPLA (TLR4) […].
The mark [8] stands for this setting: library stock concentration (final ~1000-fold dilution): 10 mM, cytotoxicity flag (confluency mask): not cytotoxic, agonist: Imiquimod (TLR7) […].
The mark [9] stands for this setting: library stock concentration (final ~1000-fold dilution): 2 mM, cytotoxicity flag (confluency mask): not cytotoxic, agonist: Imiquimod (TLR7) […].
Where [10] appears, read: library stock concentration (final ~1000-fold dilution): 2 mM, cytotoxicity flag (confluency mask): not cytotoxic, agonist: MPLA (TLR4) […].

Turning to `NS(=O)(=O)c1ccccc1` (library stock concentration (final ~1000-fold dilution): 10 mM), the “NF-kB SEAP reporter activity” value with RAW-Dual [1] (agonist: LPS (TLR4) 0.1 ug/mL) came to 1.04; with RAW-Dual [1] (setting [4]) it was 0.987; with RAW-Dual [1] (setting [5]), 1.07; with RAW-Dual [1] (setting [6]), 0.771.

Turning to `NS(=O)(=O)c1ccccc1`, the “NF-kB SEAP reporter activity” value in the test with RAW-Dual [2] (setting [7]) stood at 1.11.

Regarding `C=CC1CN2CCC1CC2C(O)c1ccnc2ccc(OC)cc12.C=CC1CN2CCC1CC2C(O)c1ccnc2ccc(OC)cc12.O.O.O=S(=O)(O)O` (stereo not given), the figures for the “NF-kB SEAP reporter activity” value with RAW-Dual [2] (setting [8]) and in the test with RAW-Dual [2] (setting [7]) were 1.06 and 0.931, respectively.

As to `C=CC1CN2CCC1CC2C(O)c1ccnc2ccc(OC)cc12.C=CC1CN2CCC1CC2C(O)c1ccnc2ccc(OC)cc12.O.O.O=S(=O)(O)O` (stereo not given) (library stock concentration (final ~1000-fold dilution): 10 mM), the “NF-kB SEAP reporter activity” value was 1.16 with RAW-Dual [1] (agonist: LPS (TLR4) 0.1 ug/mL), 0.531 in the test with RAW-Dual [1] (setting [4]), 1.35 with RAW-Dual [1] (setting [5]) and 1.05 with RAW-Dual [1] (setting [6]).

As for `CN(C)Cc1ccc(S(=O)(=O)n2ccc(/C=C/C(=O)NO)c2)cc1`, the “NF-kB SEAP reporter activity” value in the test with RAW-Dual [2] (setting [8]) was determined as 1.01; in the test on RAW-Dual [2] (setting [7]) it was 0.905.

Consider `CN(C)Cc1ccc(S(=O)(=O)n2ccc(/C=C/C(=O)NO)c2)cc1` (library stock concentration (final ~1000-fold dilution): 10 mM), for which the “NF-kB SEAP reporter activity” value in the test with RAW-Dual [1] (agonist: LPS (TLR4) 0.1 ug/mL) came to 4.18; in the test with RAW-Dual [1] (setting [4]), 0.95; in the test on RAW-Dual [1] (setting [5]), 1.03; in the test on RAW-Dual [1] (setting [6]), 0.94.

Regarding `CC1(Cn2ccnn2)C(C(=O)O)N2C(=O)CC2S1(=O)=O` (stereo not given), the “NF-kB SEAP reporter activity” value in the test with RAW-Dual [2] (setting [8]) was 1.06; in the test on RAW-Dual [2] (setting [7]), 0.964.

Take `CC1(Cn2ccnn2)C(C(=O)O)N2C(=O)CC2S1(=O)=O` (stereo not given) (library stock concentration (final ~1000-fold dilution): 10 mM): the “NF-kB SEAP reporter activity” value came to 0.971 in the test on RAW-Dual [1] (agonist: LPS (TLR4) 0.1 ug/mL), 1.03 in the test on RAW-Dual [1] (setting [4]), 0.946 in the test on RAW-Dual [1] (setting [5]) and 1.06 with RAW-Dual [1] (setting [6]).

On to `CC(C)Nc1cc(-c2c[nH]c(C(=O)NC(CO)c3cccc(Cl)c3)c2)c(Cl)cn1` (stereo not given), for which the “NF-kB SEAP reporter activity” value in the test on RAW-Dual [2] (setting [8]) came to 0.128; in the test with RAW-Dual [2] (setting [7]) it was 0.246.

Turning to `CC(C)Nc1cc(-c2c[nH]c(C(=O)NC(CO)c3cccc(Cl)c3)c2)c(Cl)cn1` (stereo not given) (library stock concentration (final ~1000-fold dilution): 10 mM), the “NF-kB SEAP reporter activity” value in the test on RAW-Dual [1] (agonist: LPS (TLR4) 0.1 ug/mL) is 0.201; in the test on RAW-Dual [1] (setting [4]), 0.189; with RAW-Dual [1] (setting [5]) it was 0.0811; in the test on RAW-Dual [1] (setting [6]) it was 0.114.

Regarding `CC#Cc1cncc(-c2ccc3c(c2)C2(N=C(C)C(N)=N2)C2(CCC(OC)CC2)C3)c1` (stereo not given), the “NF-kB SEAP reporter activity” value in the test with RAW-Dual [2] (setting [8]) was 1.18; in the test on RAW-Dual [2] (setting [7]), 1.01.

With `CC#Cc1cncc(-c2ccc3c(c2)C2(N=C(C)C(N)=N2)C2(CCC(OC)CC2)C3)c1` (stereo not given) (library stock concentration (final ~1000-fold dilution): 10 mM), the “NF-kB SEAP reporter activity” value with RAW-Dual [1] (agonist: LPS (TLR4) 0.1 ug/mL) turned out to be 1.15; with RAW-Dual [1] (setting [4]) it was 0.723; in the test with RAW-Dual [1] (setting [5]) it was 0.809; with RAW-Dual [1] (setting [6]) it was 0.972.

In the case of `COc1cc(N2CCC(N3CCN(C)CC3)CC2)ccc1Nc1ncc(Cl)c(Nc2ccccc2P(C)(C)=O)n1`, the “NF-kB SEAP reporter activity” value with RAW-Dual [2] (setting [9]) stood at 1.15; in the test with RAW-Dual [2] (setting [10]) it was 1.26.

Turning to `C=CC(=O)Nc1cccc(Oc2nc(Nc3ccc(N4CCN(C)CC4)cc3OC)ncc2Cl)c1` (library stock concentration (final ~1000-fold dilution): 10 mM), the “NF-kB SEAP reporter activity” value with RAW-Dual [1] (agonist: LPS (TLR4) 0.1 ug/mL) came to 0.915; in the test on RAW-Dual [1] (setting [4]), 0.863; in the test with RAW-Dual [1] (setting [5]), 0.802; with RAW-Dual [1] (setting [6]), 0.684.

With `Cc1cc(Nc2ncc(Cl)c(Nc3ccccc3S(=O)(=O)C(C)C)n2)c(OC(C)C)cc1C1CCNCC1`, the “NF-kB SEAP reporter activity” value turned out to be 2.07 with RAW-Dual [2] (library stock concentration (final ~1000-fold dilution): 10 mM, cytotoxicity flag (confluency mask): cytotoxic (confluency <70% of control), agonist: Imiquimod (TLR7) […]) and 0.569 with RAW-Dual [2] (library stock concentration (final ~1000-fold dilution): 10 mM, cytotoxicity flag (confluency mask): cytotoxic (confluency <70% of control), agonist: MPLA (TLR4) […]).

With `COc1cc(N2CCC(N(C)C)CC2)ccc1Nc1ncc(Cl)c(Nc2ccccc2P(C)(C)=O)n1` (library stock concentration (final ~1000-fold dilution): 10 mM), the “NF-kB SEAP reporter activity” value worked out at 1.87 with RAW-Dual [1] (agonist: LPS (TLR4) 0.1 ug/mL), 1.64 in the test with RAW-Dual [1] (setting [4]), 1.03 with RAW-Dual [1] (setting [5]) and 1.46 in the test on RAW-Dual [1] (setting [6]).

`C=CC(=O)Nc1cccc(Oc2nc(Nc3ccc(N4CCN(C)CC4)cc3OC)ncc2Cl)c1`: the “NF-kB SEAP reporter activity” value in the test with RAW-Dual [2] (setting [8]) came out at 0.931; with RAW-Dual [2] (setting [7]) it was 0.977.

Regarding `COc1cc(N2CCC(N3CCN(C)CC3)CC2)ccc1Nc1ncc(Cl)c(Nc2ccccc2P(C)(C)=O)n1` (library stock concentration (final ~1000-fold dilution): 2 mM), the “NF-kB SEAP reporter activity” value in the test on RAW-Dual [1] (agonist: LPS (TLR4) 0.1 ug/mL) was determined as 2.66; in the test with RAW-Dual [1] (setting [4]), 1.27; in the test on RAW-Dual [1] (setting [5]), 1.28; in the test on RAW-Dual [1] (setting [6]), 1.66.

Consider `COc1cc(N2CCC(N3CCN(C)CC3)CC2)ccc1Nc1ncc(Cl)c(Nc2ccccc2S(=O)(=O)C(C)C)n1` (library stock concentration (final ~1000-fold dilution): 2 mM), for which the “NF-kB SEAP reporter activity” value in the test on RAW-Dual [1] (agonist: LPS (TLR4) 0.1 ug/mL) worked out at 1.66; in the test on RAW-Dual [1] (setting [4]), 0.603; with RAW-Dual [1] (setting [5]) it was 0.757; with RAW-Dual [1] (setting [6]), 1.2.

On to `COc1cc(N2CCC(N3CCN(C)CC3)CC2)ccc1Nc1ncnc(Nc2ccccc2S(=O)(=O)C(C)C)n1`, for which the “NF-kB SEAP reporter activity” value with RAW-Dual [2] (setting [8]) was 0.945; in the test on RAW-Dual [2] (setting [7]), 1.14.

For `COc1cc(N2CCC(N3CCN(C)CC3)CC2)ccc1Nc1ncc(Cl)c(Nc2ccccc2S(=O)(=O)C(C)C)n1`, the results for the “NF-kB SEAP reporter activity” value in the test on RAW-Dual [2] (setting [9]) and in the test with RAW-Dual [2] (setting [10]) were 1.28 and 0.939, respectively.

Consider `COc1cc(N2CCC(N(C)C)CC2)ccc1Nc1ncc(Cl)c(Nc2ccccc2P(C)(C)=O)n1`, for which the “NF-kB SEAP reporter activity” value was 1.64 in the test with RAW-Dual [2] (setting [8]) and 2.05 with RAW-Dual [2] (setting [7]).

For the compound `Cc1cc(Nc2ncc(Cl)c(Nc3ccccc3S(=O)(=O)C(C)C)n2)c(OC(C)C)cc1C1CCNCC1` (library stock concentration (final ~1000-fold dilution): 10 mM), the “NF-kB SEAP reporter activity” value in the test with RAW-Dual [3] (agonist: LPS (TLR4) 0.1 ug/mL) came to 0.198; with RAW-Dual [3] (setting [4]), 0.674; with RAW-Dual [3] (setting [5]), 0.845; in the test with RAW-Dual [3] (setting [6]), 0.455.

For the compound `COc1cc(N2CCC(N3CCN(C)CC3)CC2)ccc1Nc1ncnc(Nc2ccccc2S(=O)(=O)C(C)C)n1` (library stock concentration (final ~1000-fold dilution): 10 mM), the “NF-kB SEAP reporter activity” value turned out to be 5.53 with RAW-Dual [1] (agonist: LPS (TLR4) 0.1 ug/mL), 0.961 in the test on RAW-Dual [1] (setting [4]), 0.718 with RAW-Dual [1] (setting [5]) and 1.04 in the test with RAW-Dual [1] (setting [6]).

In the case of `Cl.Cl.NC1CCC(NC2CC2c2ccccc2)CC1` (stereo not given) (library stock concentration (final ~1000-fold dilution): 10 mM), the “NF-kB SEAP reporter activity” value in the test with RAW-Dual [1] (agonist: LPS (TLR4) 0.1 ug/mL) is 1.25; in the test on RAW-Dual [1] (setting [4]) it was 0.222; with RAW-Dual [1] (setting [5]), 0.869; with RAW-Dual [1] (setting [6]) it was 0.615.
